USP28 inh: human USP28 deubiquitinase inhibition | AID 1645857 | hit rate 3% among 47,000 | purified USP28, Ub-rhodamine cleavage fluorescence, 30 min | inhibition, % at 25 µM | Q96RU2
USP10 block: blocks human USP10 ubiquitin-rhodamine cleavage | purified USP10, Ub-rhodamine fluorescence, 60 min | Q14694 | inhibition, % at 20 µM | AID 1645856 | hit rate 1.1% among 47,000
Target sequence (Q14694 whole entry, looked up): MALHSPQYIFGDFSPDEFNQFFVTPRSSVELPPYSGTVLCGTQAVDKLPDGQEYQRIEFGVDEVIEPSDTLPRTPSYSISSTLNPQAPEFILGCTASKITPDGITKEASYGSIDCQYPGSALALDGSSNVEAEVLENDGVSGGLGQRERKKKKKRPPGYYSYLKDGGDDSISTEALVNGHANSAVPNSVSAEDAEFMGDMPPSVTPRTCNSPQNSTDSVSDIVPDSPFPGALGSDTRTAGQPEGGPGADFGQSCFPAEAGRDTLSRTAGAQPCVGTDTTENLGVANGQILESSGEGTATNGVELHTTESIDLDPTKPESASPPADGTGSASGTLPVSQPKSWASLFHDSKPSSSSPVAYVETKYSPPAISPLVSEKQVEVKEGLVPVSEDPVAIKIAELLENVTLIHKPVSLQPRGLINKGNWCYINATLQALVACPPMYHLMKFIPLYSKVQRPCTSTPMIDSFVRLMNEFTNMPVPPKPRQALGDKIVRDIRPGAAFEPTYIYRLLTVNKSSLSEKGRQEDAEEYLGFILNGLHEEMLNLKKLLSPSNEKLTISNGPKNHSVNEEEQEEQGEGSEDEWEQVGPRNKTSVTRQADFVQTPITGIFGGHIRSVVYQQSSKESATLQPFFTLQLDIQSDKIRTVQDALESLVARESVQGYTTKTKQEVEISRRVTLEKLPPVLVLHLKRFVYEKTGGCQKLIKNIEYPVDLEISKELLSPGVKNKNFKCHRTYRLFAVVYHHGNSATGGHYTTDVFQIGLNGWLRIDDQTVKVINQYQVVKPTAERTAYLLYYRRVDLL
USP8 block: inhibitors of human USP8 deubiquitinase; purified USP8, Ub-rhodamine cleavage fluorescence, 30 min; inhibition, % at 20 µM; hit rate 4.2% among 47,000; P40818
USP30 block: human USP30 deubiquitinase inhibition. Q70CQ3. purified USP30, Ub-rhodamine cleavage fluorescence. inhibition, % at 25 µM. hit rate 5.3% among 47,000. AID 1645860
OTUD3 inh: human OTUD3 deubiquitinase inhibition; inhibition, % at 25 µM; AID 1645858; purified OTUD3, Ub-rhodamine fluorescence, 2 h; hit rate 0.7% among 47,000
USP17 block: human USP17-like deubiquitinase inhibition; hit rate 6.5% among 47,000; inhibition, % at 50 µM; A8MUK1; purified USP17, Ub-rhodamine cleavage fluorescence, 3 h
The depositor's hits bear a star; i = inactive; . = not tested or not shown. Most compounds without a hit are left out; they make up all but 13% or so of the library. Rule as the data show it: active = inhibition above about 30%; inactive = the rest.

SMILES	USP28 inh	USP10 block	USP8 block	USP30 block	OTUD3 inh	USP17 block
O=C(CN(c1cc(C(F)(F)F)ccc1Cl)S(=O)(=O)c1ccccc1)NCc1ccco1	8	2	32*	1	12	4
O=S(=O)(c1ccc(-c2noc(COc3ccccc3)n2)cc1)N1CCOCC1	-19	-1	0	-8	-12	14
COc1cccc(-c2nnc(SCC(=O)Nc3cc(-c4ccccc4)nn3-c3ccccc3)n2C)c1	-3	-8	-4	-27	-4	-16
Cc1ccsc1C1CCCCCN1S(=O)(=O)c1ccccc1F (centres undefined)	-4	7	32*	-22	-4	10
COc1cccc(NC(=O)[C@H](C)NC(=O)c2cc3c(OC)c(OC)ccc3[nH]2)c1	0	3	81*	-24	-6	47*
CCC1Cc2c(nc(N)c3c(N)nc(N4CCCCC4)c(C#N)c23)O1 (centres undefined)	-29	-10	77*	-223	-45	24
Cc1oc2ncnc(N3CCOCC3)c2c1C(=O)N(C)c1ccccc1	3	1	1	18	4	17
O=C(COc1ccccc1-c1nnc(-c2ccccc2)o1)NCCCc1ccccc1	11	1	12	35*	8	9
CCCCCCCCCCCC(O)CC(=O)N[C@@H](CC(C)C)C(=O)N[C@H](CCC(=O)O)C(=O)N[C@H]1C(=O)N[C@H]([C@@H](C)CC)C(=O)NC(CC(C)C)C(=O)N[C@H](CO)C(=O)N[C@@H](CC(C)C)C(=O)N[C@@H](CC(C)C)C(=O)N[C@H](CO)C(=O)N[C@@H](C(C)C)C(=O)O[C@@H]1C (some centres undefined)	43*	35*	35*	-15	44*	51*
CC(C)c1ccc(NC(=O)c2ccccc2N2C(=O)N3CCc4c([nH]c5ccccc45)[C@@]3(C)C2=O)cc1	-9	-1	-19	-35	-7	-2
COc1ccc(N(C)C(=O)c2cc3c(=O)n(C)c4ccccc4n3n2)cc1	3	-5	82*	-38	-9	29
CC(C)c1ccccc1Oc1coc2cc(O)ccc2c1=O	0	-6	-8	-8	-6	3
Cc1cc(O)cc2cc3c(c(O)c12)C(=O)CCC3O (centres undefined)	-3	-5	-140	-89	-6	51*
O=C(NCc1ccc2c(c1)OCO2)c1ccc(CSc2nc3ccncc3[nH]2)cc1	6	-13	-17	-29	-8	3
COc1cc(Cl)c(C)cc1NC(=O)Cn1c(=O)n(CC(=O)NCc2ccco2)c(=O)c2ccccc21	39*	43*	64*	28	40*	50*
CC(C)CN(C(=O)c1ccncc1)c1nc2ccccc2s1	12	0	5	22	5	5
COc1ccccc1-n1cc(C(=O)c2cc(F)ccc2O)cc(C(C)=O)c1=O	-113	-9	33*	-276	-39	-30
Cc1nc2c(nnn2C[C@H]2CCCN2C(=O)c2cc(F)cc(F)c2)c(=O)[nH]1	14	3	14	26	16	18
O=C(NCc1ccco1)c1ccc2c(c1)N(Cc1cccc(F)c1)C(=O)c1ccccc1S2	6	-5	26	-40	12	58*
O=C(NC1CC1)c1ccc2c(c1)nnn2C1CCCCC1	5	0	9	11	8	8
COc1cccc(-n2c(CNCc3cccnc3)nc3ccc([N+](=O)[O-])cc3c2=O)c1	36*	5	-66	68*	12	36*
O=C(Cc1noc(-c2ccccc2)n1)Nc1ccccc1	-24	-8	13	-132	-13	-13
O=c1c2cc(Br)ccc2[nH]c(=S)n1Cc1cccnc1	11	32*	88*	13	13	.
Cc1nc(N2CCOCC2)ncc1-c1cc(=O)[nH]c(NCCc2ccccc2)n1	2	3	-8	34*	4	17
CC(Sc1nnc2ccccn12)C(=O)Nc1cccc([N+](=O)[O-])c1 (centres undefined)	.	2	0	.	1	-4
SMILES	USP28 inh	USP10 block	USP8 block	USP30 block	OTUD3 inh	USP17 block
COc1ccc(NC(=O)c2cnc(NCc3ccccc3)nc2C)cc1OC	-8	-7	-2	-91	-13	8
O=C(CCn1c(=O)c2ccccc2n(CC(=O)OCc2ccccc2)c1=O)NCc1ccc2c(c1)OCO2	9	48*	26	26	9	28
COc1ccc2nc(Nc3ncc4c(n3)CCCC4=O)nc(C)c2c1	13	-1	13	52*	8	38*
COc1ccc(C(=O)Nc2ccccc2C(=O)NCc2ccccc2)cc1	23	7	16	92*	22	16
O=C(c1nnc(-c2cc(S(=O)(=O)N3CCCCCC3)c[nH]2)o1)N1CCCC1	6	5	19	30	7	21
COc1ccc(-c2cc3c(=O)n(CC(=O)NCCCN4CCCC4)ncn3n2)cc1	10	-8	-1	47*	6	60*
COc1ccc(O)c(C(=O)OCc2cc(=O)oc3ccc4ccccc4c23)c1	-13	-4	37*	-192	-32	51*
CNC(=O)CC1NC(=O)c2csc(n2)-c2ccc(-c3nc(C4=NC(C(=O)N5CCCC5C(N)=O)CO4)cs3)nc2-c2csc(n2)-c2csc(n2)C(C(O)c2ccccc2)NC(=O)CNC(=O)c2nc(sc2COC)C(C(C)C)NC(=O)c2nc1sc2C (centres undefined)	42*	-2	6	6	-5	75*
Cc1cc(C)cc(Nc2nc3ccncc3n(Cc3ccccc3)c2=O)c1	-11	-1	-30	17	-3	23
CCn1c(=O)c2ccccc2n(Cc2nc(-c3ccc(OC)cc3)no2)c1=O	2	5	3	22	9	36*
CC(C)N1CC[C@@H]2[C@H]1C(=O)NC[C@H](CCC(=O)N1CCN(c3ccccn3)CC1)N2C	42*	0	62*	39*	16	-32
Cn1c2ccccc2c(=O)c2c(=O)n(Cc3ccccc3)c(C3CCCCC3)nc21	9	5	0	42*	12	15
Cc1ccc(NS(=O)(=O)c2cc(C(=O)NC3CCCC3)ccc2C)cc1C	-6	7	0	-11	-3	-16
O=C1CCCC2=C1C(c1ccc(Cl)cc1)n1c(nc3ccccc31)N2 (centres undefined)	18	-1	13	37*	13	21
COc1ccc(CN2C[C@H]3NC(=O)c4ccccc4C(=O)[C@@]3(C)C2)cc1	-2	5	6	-1	-5	0
Cc1cccc(NC(=O)Cn2c(N3CCCCC3)nc(C)cc2=O)c1	-5	4	3	-11	0	-10
Cc1ccccc1-c1nnc(SCc2noc(CCC(=O)Nc3ccccc3)n2)o1	11	6	-113	17	7	-16
COc1ccc(-c2ccnc(SCc3cccc([N+](=O)[O-])c3)n2)cc1	6	4	-1	10	3	1
Cc1ccc(C(CNC(=O)COc2ccccc2C)N2CCCC2)o1 (centres undefined)	-4	-1	5	-22	3	-14
c1ccc(CSc2ncnc3c2nnn3Cc2ccccc2)cc1	17	-2	7	17	23	9
Cc1ccn2cc(C(=O)N3CCC4(CC=CCN(CCc5ccccc5)C4=O)CC3)nc2c1	8	1	1	21	9	16
